SMN2 splice enh = qHTS Assay for Enhancers of SMN2 Splice Variant Expression; HEK293 SMN2-luciferase splicing reporter, luminescence, 30-36 h; Potency, µM (titrated, usually from 46.1 µM), most hits filed as activators; actives 2.8% (n = 210,000); AID 1458, 2008; further: nearly all actives have a fitted effect of over 55% in size
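HEK293 cells carry an SMN2 […]–luciferase reporter in which exon 7 inclusion puts luciferase in frame. Cells were plated 10-12 h before compound addition, then incubated 30-36 h at 37C. ONE-Glo luminescence was read; sodium butyrate at 4.5 mM final served as control.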
ELG1 genotoxic = qHTS screen for small molecules that induce genotoxicity in human embryonic kidney (HEK293T) cells expressing luciferase-tagged ELG1; HEK293T ELG1-luciferase reporter, luminescence, 16 h; Potency, µM (highest dose often 46 µM), hits mostly activators; actives 1.3% (n = 330,000); further: nearly all actives have a fitted effect of over 60% in size
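Cells (2,000/well) expressing the ELG1-luciferase fusion are dosed by pin tool and kept 16 hr at 37 °C, 5% CO2. Signal comes from ONE-Glo luciferase reagent after 30 min at room temperature.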
Rab9 prom act = qHTS Assay for Rab9 Promoter Activators; Huh7 Rab9 promoter-luciferase reporter, luminescence, 24 h; Potency, µM (doses to about 9.22 µM), actives largely listed as activators; actives 2.8% (n = 320,000); AID 485297, 2010; further: nearly all actives have a fitted effect of over 60% in size
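Measured in stably transfected Huh7 cells bearing a Rab9 promoter–luciferase construct: 24 h compound treatment at 37 °C, followed by luminescence detection.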
FLuc counter = qHTS profiling assay for firefly luciferase inhibitor/activator using purifed enzyme and Km concentrations of substrates (counterscreen for miR-21 project). Luciferin 4-monooxygenase (Photinus pyralis), P08659. purified FLuc, Km substrates, luminescence inhibition. Potency, µM (top dose mostly 57.5 µM), usual class: inhibitors. actives 6.9% (n = 360,000); further: nearly all actives have a fitted effect of over 55% in size
Target sequence (P08659 whole entry, looked up): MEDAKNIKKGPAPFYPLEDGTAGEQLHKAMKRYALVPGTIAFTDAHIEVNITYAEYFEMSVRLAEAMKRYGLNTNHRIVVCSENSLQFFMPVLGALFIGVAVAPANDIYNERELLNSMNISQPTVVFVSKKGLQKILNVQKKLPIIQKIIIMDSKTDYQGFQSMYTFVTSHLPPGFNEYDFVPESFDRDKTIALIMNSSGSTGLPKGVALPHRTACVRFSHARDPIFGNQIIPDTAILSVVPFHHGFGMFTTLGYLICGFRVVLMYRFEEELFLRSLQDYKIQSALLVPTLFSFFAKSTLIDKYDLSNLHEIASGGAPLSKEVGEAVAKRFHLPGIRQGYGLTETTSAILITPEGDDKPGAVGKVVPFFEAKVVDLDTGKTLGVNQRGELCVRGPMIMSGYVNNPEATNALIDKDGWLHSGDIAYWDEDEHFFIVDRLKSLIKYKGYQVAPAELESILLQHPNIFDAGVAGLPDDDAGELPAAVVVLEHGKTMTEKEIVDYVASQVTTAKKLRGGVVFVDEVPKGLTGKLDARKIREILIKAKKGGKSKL
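Biochemical qHTS of compounds, final roughly 60 µM downward over six points, against 10 nM purified firefly luciferase using Km concentrations of substrates (10 uM D-luciferin, 10 uM ATP) in Tris acetate pH 7.5 buffer; luminescence output.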
p53 reactivation = qHTS assay for re-activators of p53 using a Luc reporter; Potency, µM (doses to about 92.2 µM), hits mostly activators; actives 0.063% (n = 320,000); H1299 p53-A138V BP100-luciferase reporter, luminescence, 24 h; AID 504706, 2011; further: nearly all actives have a fitted effect of over 45% in size
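p53-null H1299 cells stably carrying temperature-sensitive p53-A138V and a BP100-luciferase reporter were pinned with compounds (4-point, 1:5 series) and held 24 hrs at 37 deg C. Luminescence was read 10 min after detection reagent.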
NPC1 promoter act = qHTS Assay for NPC1 Promoter Activators | Huh7 NPC1 promoter luciferase reporter, 24 h | Potency, µM (highest dose often 9.22 µM), actives largely listed as activators | actives 2.4% (n = 320,000) | AID 485313, 2010; further: nearly all actives have a fitted effect of over 60% in size
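Luciferase expression driven by the NPC1 promoter was measured in stably transfected Huh7 cells after a 24 h compound incubation, using a luciferase reagent and a luminescence read.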
Hits are given with their value; i = inactive; ? = inconclusive; nt = no result given; [ ] = another dose, or the depositor's remark. Rows were chosen to be rich in hits. Some 7.4% of all compounds tested hit in one or more screens of this group. The call rests on the fitted dose curve; in most records, active means well fitted curve in the direction sought with a large enough effect; inconclusive means small, poorly fitted or top-dose-only effect, or another doubt; inactive means no such curve, though single readings can be large; an effect the other way counts as inactive or inconclusive.

SMILES	SMN2 splice enh	ELG1 genotoxic	Rab9 prom act	FLuc counter	p53 reactivation	NPC1 promoter act
Cc1ccc(-n2cc(CNCCCn3ccnc3C)c(-c3ccc(F)cc3)n2)cc1	nt	i	i	23.9µM	i	i
O=C1NN(c2ccccc2)C(=O)/C1=C/c1ccc(-c2ccc(Cl)c(C(=O)O)c2)o1	i	i	i	?	i	i
CCCSC1=NC2(CCN(C(=O)NC3CCCCC3)CC2)N=C1c1ccc(Cl)cc1	nt	nt	nt	i	nt	nt
O=C(Nc1cccc2ccccc12)c1ccc(F)cc1	nt	i[9.26 µM]	i	?	?	i
Cc1ccccc1CNC(=O)Cc1ccccc1[N+](=O)[O-]	14.1µM	?	3.98µM	16.9µM	?	?
Cc1ccc(NC(=O)O/N=C/c2c(C)nn(C(C)(C)C)c2C)cc1Cl	nt	i	i	0.135µM	i	i
CCn1c(SC(C)C(=O)Nc2ccc3c(c2)OCCO3)nnc1C1CC1 (stereo not given)	nt	i	i	23.9µM	i	i
COc1ccc(-n2ncc3c(NCc4ccco4)ncnc32)cc1	?	?	1.41µM	9.53µM	?	2.24µM
O=C(Nc1cccc(-n2cnnn2)c1)c1ccco1	i	i	i	i	i	i
Cc1[nH]c2ccc(C(=O)N3CCCC3)cc2c1C	nt	i	i	i	i	i
O=C(c1cccc([N+](=O)[O-])c1)N1CCOCC1	i[1.84 µM]	i	i	i	i	i
Cn1cnc2cc(NC(=O)c3ccco3)ccc21	7.1µM	7.3µM	?	19µM	?	2.8µM
N#Cc1c(-n2ncnc2-c2ccc(F)cc2)sc2c1CCCCC2	i	nt	nt	0.426µM	nt	nt
CC(=O)[C@H]1CC[C@@H]2[C@]1(C)CC=C1[C@@]23C=C[C@]2(C[C@H](O)CC[C@@]12C)[C@H](C(=O)O)[C@@H]3C(=O)O	i[9.22 µM]	nt	nt	nt	nt	nt
COCCN1C(=O)/C(=C/c2ccc(N3CCCC3)cc2C)SC1=S	nt	i	i	4.78µM	i	i
CC(=O)Nc1ccc2c(c1)ncn2C	i	i	i	i	i	i
CCCn1c(=N)n(CC(=O)c2cccs2)c2ccccc21	i	i	i	i	i	i
CCOc1ccc(NC(=O)C(C)Oc2ccccc2C(=O)Nc2ccc(C)c(Cl)c2)cc1 (stereo not given)	i	i	i	12µM	?	i
COc1ccc(C2c3[nH]c4ccccc4c3CCN2C(=O)Cc2nonc2C)c(F)c1 (stereo not given)	nt	i	?	4.8µM	?	i
COc1ccccc1C/C(N)=N/OC(=O)c1cccc([N+](=O)[O-])c1	i	i	i	i	i	i
COc1cc(C(=O)Nc2nc3ccccc3[nH]2)ccc1OC(F)F	nt	?	2.82µM	10.7µM	i	1.41µM
Cc1csc(-c2coc3cc(O)cc(C)c3c2=O)n1	?	20.6µM	?	9.53µM	?	?
CCN(CC)c1ccc(C(=O)N2CCC(c3ccncc3)CC2)cc1	nt	nt	nt	i	nt	nt
CCOc1ccc(Br)cc1C(=O)N/N=C/c1c[nH]c2ccccc12	nt	i	i	i	i	i
CCOc1ccc(C(=O)CSCCC(=O)O)cc1	i	i	i	6.01µM	i	i
SMILES	SMN2 splice enh	ELG1 genotoxic	Rab9 prom act	FLuc counter	p53 reactivation	NPC1 promoter act
NS(=O)(=O)c1ccc(NC(=O)CSc2nc3c(cnn3-c3ccccn3)c(=O)[nH]2)cc1	nt	i	i	i	i	i
CCOC(=O)[C@H]1[C@H]2COc3ccc(OC)cc3[C@@H]2N2C(=O)[C@H](C)NC(=O)[C@@]12C	nt	i	i	i	i	i
COc1ccc2[nH]cc(CCNc3nc(-c4ccccc4CN(C)C)nc4ccccc34)c2c1	i	nt	nt	nt	nt	nt
O=C(N/N=C/c1cc(Cl)cc([N+](=O)[O-])c1O)c1ccc2c(c1)OCO2	nt	i	i	11µM	nt	i
CN1C(=O)NC(c2ccccc2)C2=C1CN(c1cccc(C(F)(F)F)c1)C2=O (stereo not given)	i	i	i	i	i	i
O=C(NCc1cccnc1)c1ccc(-c2ccc(Cl)cc2)o1	nt	i	i	?	i	i
CCOC(=O)Cn1c(S(=O)(=O)Cc2ccc(F)cc2)nc(-c2ccccc2)c1-c1ccccc1	7.08µM	i	i	i	i	i
COc1ccc(CC(=O)OCC(=O)N2CCCc3ccccc32)cc1OC	nt	i	i	i	i	i
COc1ccc(-c2cc(C(=O)N3CCN(c4cccc(C)c4C)CC3)c3ccccc3n2)cc1OC	nt	i	i	?	i	i
COC(=O)c1ccc(-c2noc(CN(C)CC3CCCCO3)n2)cc1 (stereo not given)	10µM	i	i	i	i	i
Cc1ccc(NC(=O)CSCC(=O)O)cc1	nt	i	i	i	i	i
CCOC(=O)c1ccc(CC2S/C(=C(\C#N)C(C)=O)NC2=O)cc1 (stereo not given)	i	?	i	?	i	i
COc1ccc(-c2nn(-c3ccccc3)cc2/C=N/n2cnnc2)cc1OC	?	i	i	19µM	i	i
O=C(/C=C/Nc1ccc(F)c(F)c1)c1ccc(Br)cc1	13µM	?	2.5µM	1.5µM	?	2µM
CCOC(=O)C1CCCCN1C(=O)CCc1c(C)nc2cc(-c3ccccc3)nn2c1C (stereo not given)	i	i	i	15.1µM	i	i
COc1ccc(-c2coc3cc(O)cc(O)c3c2=O)cc1	18µM	23µM	2.8µM	6µM	?	2.2µM
Cc1onc(-c2ccccc2)c1C(=O)OCC(=O)N1CCN(c2ccccc2)CC1	nt	i	i	i	i	i
C=CCOC(=O)c1c(C)nc2cc3c(cc2c1C)OCO3	?	i	i	17µM	?	i
NC(=O)c1ccsc1NC(=O)COC(=O)c1ccccc1F	nt	i	i	10.7µM	i	i
O=C(Nc1cccc2ccccc12)c1ccccc1	i[9.22 µM]	?	3.5µM	13µM	?	?
O=C(NCCN1CCOCC1)c1cccn2c(=O)c3c4c(sc3nc12)CCCC4	nt	i	i	i	i	i
COc1ccc(C(C)=O)cc1COC(=O)c1cc(=O)c2ccccc2o1	nt	i	i	i	i	i
O=C(Oc1ccc2ccc(O)cc2c1)C1CCCCC1	i	i	i	16.9µM	i	i
Cc1ccc(OCC(=O)Nc2ccc(Cl)cc2)c([N+](=O)[O-])n1	nt	?	?	nt	?	2.8µM
CCSc1nsc(NC(=O)Nc2ccc(F)cc2F)n1	nt	i	?	5.36µM	?	?
CCn1nnc2cc(C(=O)Nc3ccc(Br)cc3F)ccc21	nt	nt	nt	i	nt	nt
COc1ccc(-c2cn3nc(N4CCCC(C(=O)NCc5ccccc5Cl)C4)sc3n2)cc1 (stereo not given)	nt	nt	nt	9.5µM	nt	nt

Compound activity (PubChem)
